Consider seven compounds from PubChem BioAssay (NCATS).

Results filed as inconclusive are left out. Active and inactive are the calls of the source. The call rests on the fitted dose curve; in most records, active means well fitted curve in the direction sought with a large enough effect; inconclusive means small, poorly fitted or top-dose-only effect, or another doubt; inactive means no such curve, though single readings can be large; an effect the other way counts as inactive or inconclusive.

Chain of Tyrosine-protein kinase Yes (Homo sapiens) (P07947 whole entry, looked up): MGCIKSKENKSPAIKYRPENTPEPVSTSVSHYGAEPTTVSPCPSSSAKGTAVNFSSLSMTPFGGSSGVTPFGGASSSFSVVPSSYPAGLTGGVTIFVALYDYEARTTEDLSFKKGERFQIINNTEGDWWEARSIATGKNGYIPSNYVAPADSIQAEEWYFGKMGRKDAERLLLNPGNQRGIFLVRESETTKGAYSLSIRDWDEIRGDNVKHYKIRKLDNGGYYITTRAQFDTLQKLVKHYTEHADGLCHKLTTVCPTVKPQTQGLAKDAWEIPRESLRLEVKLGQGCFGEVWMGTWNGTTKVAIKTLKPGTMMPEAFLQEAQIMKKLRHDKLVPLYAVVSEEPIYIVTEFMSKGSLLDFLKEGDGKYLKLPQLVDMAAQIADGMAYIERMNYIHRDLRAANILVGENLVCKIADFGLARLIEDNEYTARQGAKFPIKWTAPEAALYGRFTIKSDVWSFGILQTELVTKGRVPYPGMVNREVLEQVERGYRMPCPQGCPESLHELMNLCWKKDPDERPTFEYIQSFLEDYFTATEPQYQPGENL

The first assay deals with Tyrosine-protein kinase Yes (Homo sapiens) (UniProt P07947). As to the kind of experiment: qHTS for small molecule inhibitors of Yes1 kinase: Primary Screen (AID 686947). Further: nearly all actives have a fitted effect of over 60% in size. Further: potency means the concentration at half of the fitted maximal effect.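 On activity change, negative = inhibition: plate controls were DMSO with enzyme for no effect and no-enzyme DMSO wells for full effect.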 The following applies: Yes1 kinase biochemical qHTS inhibition; series mostly up to 76.9 µM; activity change, negative = inhibition: at the top concentration. The essentials:
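ADP-Glo luminescence readout; final 4 nM Yes1, 0.1 mM ATP, 0.3 mg/mL poly(E4Y), Tris pH 7.5, MgCl2, DTT, Brij-35. 20 min compound preincubation, 60 min reaction at RT. Normalized to DMSO wells with and without enzyme.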
For `COc1cc(C)c(Sc2cnc(NC(=O)c3ccc(CNC(C)C(C)(C)C)cc3)s2)cc1C(=O)N1CCN(C(C)=O)CC1` (configuration not stated), the Potency was 0.0547 µM (active).

Consider `N#Cc1c(NC(=O)c2cccc3ccccc23)sc2c1CCCC2`, for which the “activity change, negative = inhibition” value is -15.6% (inactive). Same read-out and setting: the figure for `C=CCNC1=C2C[C@@H](C)C[C@H](OC)[C@@H](O)[C@@H](C)C=C(C)[C@H](OC(N)=O)[C@@H](OC)C=CC=C(C)C(=O)NC(=CC1=O)C2=O` is -7.8% (inactive); for `COc1cc2c(cc1OC)[C@@H]1C(=O)c3ccc4c(c3O[C@@H]1CO2)C=CC(C)(C)O4` it is 0.151% (inactive). In the case of `N#Cc1ccc(COC[C@H]2O[C@@H](n3c(NCc4ccc(Cl)c(Cl)c4)nc4c(N)ncnc43)[C@@H](O)[C@@H]2O)cc1`, the Potency is 0.487 µM (active).

System in the next assay: not listed separately
Description: qHTS for small molecule inhibitors of Yes1 kinase: Counter Assay (AID 686950).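 Further: no kinase present so only ADP-Glo detection of a fixed ADP amount is tested; luminescence from ADP-Glo reporting ADP in a fixed ATP and ADP mixture; 0% = DMSO wells with ATP plus ADP and -100% = ATP-only wells without ADP.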 The following applies: series mostly up to 76.9 µM; activity change, negative = inhibition: at the top concentration. The essentials: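 Luminescence read-out from ADP-Glo quantifies a fixed ADP amount (0.02 mM ADP with 0.08 mM ATP) after 60 min at room temperature; signal is normalized between DMSO wells with ATP/ADP and with 0.1 mM ATP alone.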
A general note: In qHTS, concentration-response curves come from the screen itself.
On to `COc1cc(C)c(Sc2cnc(NC(=O)c3ccc(CNC(C)C(C)(C)C)cc3)s2)cc1C(=O)N1CCN(C(C)=O)CC1` (configuration not stated), for which the outcome was inactive. For the compound `N#Cc1cc(NC(=O)Nc2nnc(-c3ccncc3)s2)ccc1-c1cn[nH]c1`, the “activity change, negative = inhibition” value is 3.63% (inactive). For the compound `N#Cc1c(NC(=O)c2cccc3ccccc23)sc2c1CCCC2`, the “activity change, negative = inhibition” value is 1.13% (inactive). On to `C=CCNC1=C2C[C@@H](C)C[C@H](OC)[C@@H](O)[C@@H](C)C=C(C)[C@H](OC(N)=O)[C@@H](OC)C=CC=C(C)C(=O)NC(=CC1=O)C2=O`, for which the “activity change, negative = inhibition” value was -5.9% (inactive). With `COc1cc2c(cc1OC)[C@@H]1C(=O)c3ccc4c(c3O[C@@H]1CO2)C=CC(C)(C)O4`, the “activity change, negative = inhibition” value was -12.9% (inactive). With `N#Cc1ccc(COC[C@H]2O[C@@H](n3c(NCc4ccc(Cl)c(Cl)c4)nc4c(N)ncnc43)[C@@H](O)[C@@H]2O)cc1`, the “activity change, negative = inhibition” value is 3.94% (inactive). In the case of `Cn1c(Nc2ccc(C(F)(F)F)cc2)nc2cc(Oc3ccnc(-c4ncc(C(F)(F)F)[nH]4)c3)ccc21`, the “activity change, negative = inhibition” value was -5.95% (inactive).
